# Experimental data: paper PMC5540273 (PLoS ONE, 2017)
# Assays:
# Conditions in all cases: concentration: 1 μM,replicates: in singlicate; n = 1
# CDK8 = system: CDK8
# CDK9 = system: CDK9
# CDKL1 = system: CDKL1
# CDKL2 = system: CDKL2
# CDKL3 = system: CDKL3
# CDKL5 = system: CDKL5
# CHEK1 = system: CHEK1
# CHEK2 = system: CHEK2
# CIT = system: CIT
# CLK1 = system: CLK1
# 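Also: KINOMEscan kinase panel screen.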
SMILES,%Inh (CDK8) [%],%Inh (CDK9) [%],%Inh (CDKL1) [%],%Inh (CDKL2) [%],%Inh (CDKL3) [%],%Inh (CDKL5) [%],%Inh (CHEK1) [%],%Inh (CHEK2) [%],%Inh (CIT) [%],%Inh (CLK1) [%]
Cn1ccc2ncnc(Oc3ccc(NC(=O)Nc4cc(C(C)(C)C)on4)c(Cl)c3)c21,90.9,6,48,26,17,32,0,7,63,0
CC(=O)c1c(-c2ccncc2)[nH]c(-c2ccncc2)c1C [GW493036],0,87,0,43,16,35,83,0,100,99.8
C[C@@H]1CNc2c(sc3ccc4nc(-c5ccncc5)ccc4c23)C(=O)N1,7,44,11,0,5,0,0,18,22,92.9
CCN1CCN(CCCC(=O)Nc2n[nH]c3nc(-c4ccc(O)cc4)c(Br)cc23)CC1 [SB-731579],14,0,23,73,2,86,0,15,63,47
CC(C(=O)NC1CCN(c2ccnc(Nc3ccc(F)cc3)n2)C1)c1ccc(Cl)cc1 (stereo not shown) [GSK1379713],23,0,0,1,0,0,15,0,28,15
C[C@@H](Oc1cc(-n2cnc3ccc(-c4ccncc4)cc32)sc1C(N)=O)c1ccccc1Cl [GSK483724],57,3,16,78,32,0,0,0,98.8,98.2
O=C(Nc1cccc(Oc2ccc3nccn3n2)c1)Nc1cccc(C(F)(F)F)c1,90.9,0,0,62,0,4,0,0,99.9,31
Cl.Nc1n[nH]c2cc(-c3ccccn3)ccc12 [GSK2189892],13,7,4,24,0,0,18,0,25,23
CS(=O)(=O)Nc1ccc(-c2ccnc3[nH]ccc23)cc1 [GSK993273],18,0,0,19,0,0,0,0,57,96.7
CC(C)S(=O)(=O)N1CCN(Cc2ccc3c(c2)nc(NC(=O)c2ccsc2)n3C[C@H](O)c2ccccc2)CC1 [GW635815],15,0,8,6,0,0,0,32,98.4,98.5
CN(c1ccccc1CNc1nc(Nc2ccc3c(c2)CC(=O)N3)ncc1C(F)(F)F)S(C)(=O)=O,0,40,13,8,0,0,0,0,10,95
C[C@@H](Oc1cc(-n2cnc3cc(-c4ccncc4)ccc32)sc1C(N)=O)c1ccccc1Cl [GSK479719],12,4,21,33,0,0,4,0,24,73
OCCn1cc(-c2cnc3nnn(Cc4ccc5ncccc5c4)c3n2)cn1,0,8,0,0,10,0,0,6,0,16
Cn1ccc2ncnc(Oc3ccc(NC(=O)Nc4cnn(C(C)(C)C)c4)c(Cl)c3)c21,97.1,0,21,10,19,26,3,0,39,0
COC(=O)c1cccc(NC(=O)NC2CCN(c3ccnc(NCc4ccc(F)cc4)n3)CC2)c1 [GSK1379860],23,0,0,11,0,4,18,0,33,28
Cn1cc(-c2cccc3c(N)c(C(N)=O)nnc23)cn1,33,0,32,12,7,0,0,0,10,74
COc1ccc(Nc2nccc(N3CCC(NC(=O)c4cccc(C#N)c4)C3)n2)cc1 (stereo not shown) [GSK1379730],17,0,24,0,0,0,0,0,0,11
CC(C)c1nc(-c2cccc(NS(=O)(=O)c3ccccc3)c2)c(-c2ccnc(Nc3ccc4c(c3)CN(C)CC4)n2)s1 [GSK1649598],0,60,0,100,37,99,5,24,84,30
O=c1[nH]cc(-c2ccc(O)cc2)c2sc(-c3ccncc3)cc12 [GSK1033723],27,6,7,9,0,0,0,10,45,95.7
